{
  "source": "the supplement of paper PMC12494721",
  "note": "Structures can show the parent of a compound that is named as a salt. Values without a mark were called inactive.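 Rule for the calls: for the amine columns active = adjusted P below 0.05 in both replicates with a change the same way and a mean fold change under 0.8 or over 1.25; inactive = the rest.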",
  "data": [
    {"tested_on": "Klebsiella aerogenes DSM 30053", "test": "fold change of Histamine concentration vs plate DMSO controls (fold change (ratio)); higher = more amine produced, active = hit call of the paper (significant change in both replicates, either direction)", "settings": "incubation time: 27 h, anaerobic, 37 °C", "how_it_was_run": "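Each value is the fold change relative to DMSO-only wells on the same plate. Four gut bacterial strains were grown anaerobically in mGAM at 37 °C for 27 h in 80 µL wells, starting at OD 0.1 before a 1:1 dilution, with compounds at 20 µM final (sweeteners 50 µM). Whole cultures were extracted with cold acetonitrile/methanol containing 0.1% formic acid, centrifuged, and amines were quantified by LC–triple-quadrupole MS (dynamic MRM) against external calibration curves with within-batch drift correction. Values are means of 2 biological replicates.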", "values": [
      {"smiles": "Oc1c(Cl)cc(Cl)cc1Sc1cc(Cl)cc(Cl)c1O", "note": "[Bithionol] (20 µM)", "fold change of Histamine concentration": 1.05},
      {"smiles": "CO[C@@]1(NC(=O)C2SC(=C(C(N)=O)C(=O)O)S2)C(=O)N2C(C(=O)O)=C(CSc3nnnn3C)CS[C@@H]21", "note": "(some centres undefined) [Cefotetan] (20 µM)", "fold change of Histamine concentration": "0.528 (active)"},
      {"smiles": "N#CC(c1ccc(Cl)cc1)c1c(Cl)cc(-n2ncc(=O)[nH]c2=O)cc1Cl", "note": "(centres undefined) [Diclazuril] (20 µM)", "fold change of Histamine concentration": 0.913},
      {"smiles": "CN(C)CCCN1c2ccccc2Sc2ccc(C(F)(F)F)cc21", "note": "[Triflupromazine hydrochloride] (20 µM)", "fold change of Histamine concentration": 0.959},
      {"smiles": "CCC(=O)OCC(=O)[C@@]1(OC(=O)CC)[C@@H](C)C[C@H]2[C@@H]3CCC4=CC(=O)C=C[C@]4(C)[C@@]3(Cl)[C@@H](O)C[C@@]21C", "note": "[Beclomethasone dipropionate] (20 µM)", "fold change of Histamine concentration": 1},
      {"smiles": "O=C1CN(/N=C/c2ccc(-c3ccc([N+](=O)[O-])cc3)o2)C(=O)N1", "note": "[Dantrolene sodium salt] (20 µM)", "fold change of Histamine concentration": 0.984},
      {"smiles": "CC(C)(C(=O)O)c1ccc(C(O)CCCN2CCC(C(O)(c3ccccc3)c3ccccc3)CC2)cc1", "note": "(centres undefined) [Fexofenadine hydrochloride] (20 µM)", "fold change of Histamine concentration": 0.876},
      {"smiles": "C[C@H]1[C@@H](O)O[C@@H]2O[C@@]3(C)CC[C@H]4[C@H](C)CC[C@@H]1[C@@]24OO3", "note": "[Artenimol] (20 µM)", "fold change of Histamine concentration": 1.01},
      {"smiles": "CC(C)(C)NC[C@H](O)COc1ccccc1C1CCCC1", "note": "[Penbutolol sulfate] (20 µM)", "fold change of Histamine concentration": 1.02},
      {"smiles": "Cc1ccc(-c2ncc(Cl)cc2-c2ccc(S(C)(=O)=O)cc2)cn1", "note": "[Etoricoxib] (20 µM)", "fold change of Histamine concentration": 0.814},
      {"smiles": "Clc1ccc(CO/N=C(\\Cn2ccnc2)c2ccc(Cl)cc2Cl)c(Cl)c1", "note": "[Oxiconazole nitrate] (20 µM)", "fold change of Histamine concentration": 1.02},
      {"smiles": "NCc1ccc(S(N)(=O)=O)cc1", "note": "[Mafenide hydrochloride] (20 µM)", "fold change of Histamine concentration": 1.08},
      {"smiles": "c1ccc(-c2ccc(C(c3ccccc3)n3ccnc3)cc2)cc1", "note": "(centres undefined) [Bifonazole] (20 µM)", "fold change of Histamine concentration": 0.99},
      {"smiles": "OC[C@H]1O[C@@H](O[C@H]2[C@H](O)[C@@H](O)[C@H](O)O[C@@H]2CO)[C@H](O)[C@@H](O)[C@H]1O", "note": "[Lactose] (50 µM)", "fold change of Histamine concentration": 1.01},
      {"smiles": "CC(CNC1CCCCC1)OC(=O)c1ccccc1", "note": "(centres undefined) [Hexylcaine hydrochloride] (20 µM)", "fold change of Histamine concentration": 1.02},
      {"smiles": "CN(C)CCc1c[nH]c2ccc(Cn3cncn3)cc12", "note": "[Rizatriptan benzoate] (20 µM)", "fold change of Histamine concentration": 0.934},
      {"smiles": "CC[N+]1(CC)CCC(=C(c2ccccc2)c2ccccc2)C1C", "note": "(centres undefined) [Prifinium Bromide] (20 µM)", "fold change of Histamine concentration": 0.982},
      {"smiles": "COc1ccc(C(=O)c2ccc(C)cc2)c(O)c1", "note": "[Mexenone] (20 µM)", "fold change of Histamine concentration": 1.02},
      {"smiles": "CC(C)NCC(O)COc1ccc(CCOCC2CC2)cc1", "note": "(centres undefined) [Betaxolol hydrochloride] (20 µM)", "fold change of Histamine concentration": 0.935},
      {"smiles": "COc1cc(N)cn[n+]1-c1ccccc1", "note": "[Amezinium metilsulfate] (20 µM)", "fold change of Histamine concentration": 0.987},
      {"smiles": "C[C@H](NCc1ccc(OCc2cccc(F)c2)cc1)C(N)=O", "note": "[Safinamide] (20 µM)", "fold change of Histamine concentration": 1.02},
      {"smiles": "CC#C[C@]1(O)CC[C@H]2[C@@H]3CCC4=CC(=O)CCC4=C3[C@@H](c3ccc(N(C)C)cc3)C[C@@]21C", "note": "[Mifepristone] (20 µM)", "fold change of Histamine concentration": 1.02},
      {"smiles": "O=C1CCC(N2C(=O)c3ccccc3C2=O)C(=O)N1", "note": "(centres undefined) [Thalidomide] (20 µM)", "fold change of Histamine concentration": 1},
      {"smiles": "CCCC(=O)Nc1ncnc2c1ncn2[C@@H]1O[C@@H]2COP(=O)(O)O[C@H]2[C@H]1OC(=O)CCC", "note": "[Bucladesine sodium salt] (20 µM)", "fold change of Histamine concentration": 0.931},
      {"smiles": "CCOC(=O)C1=C[C@@H](OC(CC)CC)[C@H](NC(C)=O)[C@@H](N)C1", "note": "[Oseltamivir phosphate] (20 µM)", "fold change of Histamine concentration": 1.03},
      {"smiles": "Brc1c(NC2=NCCN2)ccc2nccnc12", "note": "[Brimonidine L-tartrate] (20 µM)", "fold change of Histamine concentration": 0.928},
      {"smiles": "CC(C)(C)NC[C@H](O)COc1nsnc1N1CCOCC1", "note": "[Timolol maleate salt] (20 µM)", "fold change of Histamine concentration": 1.04},
      {"smiles": "O=C(CCCN1CCC(O)(c2ccc(Cl)cc2)CC1)c1ccc(F)cc1", "note": "[Haloperidol] (20 µM)", "fold change of Histamine concentration": 1.06},
      {"smiles": "OC[C@@H](O)[C@H](O)[C@@H](O)CO", "note": "[Xylitol] (50 µM)", "fold change of Histamine concentration": 1.08},
      {"smiles": "Cc1cnc(C(=O)NCCc2ccc(S(=O)(=O)NC(=O)NC3CCCCC3)cc2)cn1", "note": "[Glipizide] (20 µM)", "fold change of Histamine concentration": 0.94},
      {"smiles": "Fc1ccc([C@@H]2CCNC[C@H]2COc2ccc3c(c2)OCO3)cc1", "note": "[Paroxetine hydrochloride] (20 µM)", "fold change of Histamine concentration": 1.05},
      {"smiles": "Nc1nnc(-c2cccc(Cl)c2Cl)c(N)n1", "note": "[Lamotrigine] (20 µM)", "fold change of Histamine concentration": 0.977},
      {"smiles": "Oc1c(Cl)cc(Cl)c(Cl)c1Cc1c(O)c(Cl)cc(Cl)c1Cl", "note": "(20 µM)", "fold change of Histamine concentration": 1.06},
      {"smiles": "Cc1c(Nc2ncccc2C(=O)O)cccc1C(F)(F)F", "note": "[Flunixin meglumine] (20 µM)", "fold change of Histamine concentration": 0.909},
      {"smiles": "COc1c(O)cc2c(c1O)[C@@H]1O[C@H](CO)[C@@H](O)[C@H](O)[C@H]1OC2=O", "note": "[Bergenin] (20 µM)", "fold change of Histamine concentration": 0.891},
      {"smiles": "Nc1c(CC(=O)O)cccc1C(=O)c1ccc(Br)cc1", "note": "[Bromfenac] (20 µM)", "fold change of Histamine concentration": 0.965},
      {"smiles": "CNC[C@H](O)[C@@H](O)[C@H](O)[C@H](O)CO", "note": "[Meglumine] (20 µM)", "fold change of Histamine concentration": 0.883},
      {"smiles": "O=C(Nc1ccc([N+](=O)[O-])cc1Cl)c1cc(Cl)ccc1O", "note": "[Niclosamide] (20 µM)", "fold change of Histamine concentration": 0.97},
      {"smiles": "CN1CCN2c3ncccc3Cc3ccccc3C2C1", "note": "(centres undefined) [Mirtazapine] (20 µM)", "fold change of Histamine concentration": 0.963}
    ]}
  ]
}
